Results with a measured potency or affinity are listed apart. Activity calls are given as the source filed them.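 How the source made its calls: active means CTGF level falls with dose and the fitted half-maximal dose is at most twice the top valid dose; inconclusive means flat fit with 30 to 70% drop, or a poor fit; inactive means the rest.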
Test: YAP1 pathway inhibition via CTGF transcript levels, dose response, cell-based, DLD1 colon cancer, RT-qPCR, cherry-pick (AID 1053122)
Settings: DLD1 CTGF mRNA (YAP1 pathway), 24 h; series mostly up to 26 µM; CTGF expression fold change (lower = inhibition): at the top concentration

CTGF expression fold change (lower = inhibition), inactive:
C[C@@H]1CN([C@@H](C)CO)C(=O)c2cc(NC(=O)Nc3ccccc3)ccc2O[C@@H](C)CCCCO[C@@H]1CN(C)C(=O)Nc1ccccc1 0.865 unspecified, COc1ccc2c3c(n(C)c2c1)[C@@H](CO)N(Cc1ccncc1)CC31CN(C(=O)Nc2cccc(F)c2)C1 0.843 unspecified, O=C([C@H]1[C@H](CO)[C@H]2Cn3c(ccc(-c4ccc(F)cc4)c3=O)[C@H]2N1Cc1cocn1)N1CCCCC1 1.02 unspecified, C[C@@H]1CN([C@H](C)CO)C(=O)c2ccccc2-c2ccccc2CO[C@@H]1CN(C)Cc1ccc2c(c1)OCCN2C 0.751 unspecified, C[C@H](CO)N1C[C@H](C)[C@@H](CN(C)S(=O)(=O)c2ccc([N+](=O)[O-])cc2)OCc2ccccc2-c2c(n(C)c3ccccc23)C1=O 0.751 unspecified, NCC[C@H]1CC[C@@H](NC(=O)NC2CCCCC2)[C@H](CO)O1 0.998 unspecified, COc1ccc2c3c(n(C)c2c1)[C@H](CO)N(S(C)(=O)=O)CC31CCN(C(=O)Nc2cccc(F)c2)CC1 0.819 unspecified, CN1C(=O)c2cc(NS(=O)(=O)c3ccccc3F)ccc2OC[C@@H]2O[C@@H](CC(=O)NC3Cc4ccccc4C3)CC[C@@H]21 1.2 unspecified, C[C@@H]1CN([C@@H](C)CO)C(=O)c2ccccc2-c2ccccc2CO[C@H]1CN(C)C(=O)Nc1cccc(C(F)(F)F)c1 0.611 unspecified, CC(C)(C)[S@@](=O)N1Cc2cc(C(=O)NCC(F)(F)F)nc(-c3cccc(-c4cccc(F)c4)c3)c2[C@H]1CCO 0.913 unspecified, CC(C)(C)[S@](=O)N1Cc2cc(C(=O)NCCc3ccncc3)nc(-c3cccc(-c4cccc(C#N)c4)c3)c2[C@@H]1CCO 0.654 unspecified, COc1ccc(CN(C)C[C@H]2Oc3ccc(NC(=O)Nc4ccc5c(c4)OCO5)cc3CC(=O)N([C@@H](C)CO)C[C@H]2C)cc1 0.724 unspecified, C[C@@H]1CN([C@H](C)CO)C(=O)c2cccc(NC(=O)c3nc4ccccc4s3)c2O[C@H]1CN(C)C(=O)Nc1ccc2c(c1)OCO2 0.622 unspecified [at 23.5 µM], CC(=O)N1CCCCN2[C@@H](CO)[C@H](c3ccc(-c4ccccc4)cc3)[C@@H]2C1 0.486 unspecified, C[C@@H]1CN([C@H](C)CO)C(=O)CCCn2nncc2CO[C@@H]1CN(C)C(=O)c1cc(-c2ccccc2)on1 0.625 unspecified, COc1ccc([C@H]2C/C=C\C[C@@H](c3ccc4c(c3)OCO4)NC(=O)[C@@H](c3ccccc3)CC(=O)N2)c(OC)c1 2.12 unspecified, C[C@H]1CN([C@@H](C)CO)C(=O)c2cccc(NC(=O)c3ccc(-c4nccs4)cc3)c2O[C@@H]1CN(C)C(=O)Nc1ccc(C(F)(F)F)cc1 0.515 unspecified, CC(C)(C)[S@](=O)N1Cc2cc(C(=O)NCc3ccccn3)nc(-c3cccc(-c4ccccc4F)c3)c2[C@@H]1CCO 0.92 unspecified, CCCC#Cc1ccc([C@@H]2[C@@H](C#N)N(C(=O)CN3CCOCC3)[C@H]2CO)cc1 1.05 unspecified [at 23.5 µM], CN1CCN(C(=O)C[C@@H]2CC[C@H]3[C@@H](COc4ccc(NC(=O)C5CCOCC5)cc4C(=O)N3C)O2)CC1 0.869 unspecified, C[C@H](O)C#Cc1ccc([C@H]2[C@@H](CO)N3CCCCN(C(=O)c4ccc5c(c4)OCO5)C[C@@H]23)cc1 0.846 unspecified [at 23.5 µM], C[C@@H]1CN([C@@H](C)CO)C(=O)c2cccc(NC(=O)c3nc4ccccc4s3)c2O[C@H]1CN(C)C(=O)Nc1ccc2c(c1)OCO2 0.667 unspecified, Cc1ccccc1-c1ccc([C@H]2[C@@H](CO)N3CCCCN(S(=O)(=O)Cc4ccccc4)C[C@@H]23)cc1 0.556 unspecified, C[C@H]1CN([C@@H](C)CO)S(=O)(=O)c2ccc(-c3cncnc3)cc2O[C@@H]1CN(C)C(=O)NC1CCCC1 0.874 unspecified, C[C@@H]1CN([C@H](C)CO)C(=O)c2ccccc2-c2ccccc2CO[C@@H]1CN(C)Cc1ccccc1C(F)(F)F 0.554 unspecified, CN(C)C(=O)c1ccc(-c2cccc(-c3nc(C(=O)NCc4ccccc4)cc4c3[C@@H](CCO)N([S@](=O)C(C)(C)C)C4)c2)cc1 1.62 unspecified, O=C(CC1CC1)N1CC(=O)N2[C@@H](CO)[C@H](c3ccc(/C=C/c4ccccc4)cc3)[C@@H]2C1 0.997 unspecified
